CSC inhib – blocks cancer stem cells; cancer stem cell-like cells viability, luminescence; inhibition, % at 7.5 µM; hit rate 1.1% among 300,000; AID 2717; in the data active means inhibition above about 75%; inconclusive means no clear call, values can overlap the other calls; tested in HMLE shEcad cells
PP5 inh – PP5 (human) phosphatase inhibition | purified PP5c, OMFP substrate fluorescence | P53041 | hit rate 0.18% among 320,000 | inhibition, % at 6.7 µM;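 active means inhibition above the campaign's mean inhibition across all tested compounds plus 3 SD, cut at about 9.5% in these data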;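 further: 0% = DMSO only and 100% = 100 µM cantharidin control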
Target sequence (P53041 whole entry, looked up): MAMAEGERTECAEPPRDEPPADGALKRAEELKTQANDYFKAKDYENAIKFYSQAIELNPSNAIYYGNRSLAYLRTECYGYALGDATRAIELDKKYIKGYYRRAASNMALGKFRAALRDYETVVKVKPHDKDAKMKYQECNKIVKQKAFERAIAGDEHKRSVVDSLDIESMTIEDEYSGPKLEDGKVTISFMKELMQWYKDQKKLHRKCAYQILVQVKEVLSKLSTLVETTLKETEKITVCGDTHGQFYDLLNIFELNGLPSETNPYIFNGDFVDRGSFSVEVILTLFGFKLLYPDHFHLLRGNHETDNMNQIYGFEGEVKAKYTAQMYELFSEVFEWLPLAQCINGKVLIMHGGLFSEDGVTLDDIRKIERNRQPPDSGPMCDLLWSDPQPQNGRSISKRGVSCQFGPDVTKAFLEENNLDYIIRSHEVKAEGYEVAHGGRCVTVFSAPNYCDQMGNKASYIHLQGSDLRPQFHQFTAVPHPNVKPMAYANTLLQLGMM
Mdm2-MdmX inh – disrupts the human Mdm2-MdmX interaction | SaOS-2 split-luciferase Mdm2/MdmX complementation, luminescence | AID 485346 | inhibition, % at 8 µM | hit rate 3% among 330,000;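 active means inhibition of at least 50% at 8 µM in the primary screen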
PP1 counter – counter-screen for PP5 inhibitors: inhibitors of human PP1-alpha; purified PP1alpha, OMFP fluorescence; hit rate 0.9% among 320,000; P62136; inhibition, % at 6.7 µM; AID 2235;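 active means inhibition above the mean inhibition of all tested compounds plus 3 SD, computed separately for each screening campaign, cut at about 15% in these data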
Beta cell apopt – beta cell apoptosis inhibition; INS-1E cytokine-induced death, ATP luminescence, 48 h; percent of positive-control rescue, neutral wells zero; protection from apoptosis, % (concentration not given with the values); hit rate 0.8% among 300,000; AID 435005;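 active means Every replicate reaches about 75%, or at least half do and their mean reaches it too, limit read from the data; inconclusive means At least half of replicates reach the limit but their mean does not; inactive means Under half of replicates reach the limit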;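 further: 0% = cytokine-treated negative control wells and 100% = positive control rescue; higher means more ATP so stronger rescue from cytokine killing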
Calb FLC – affects C. albicans growth with fluconazole | C. albicans CaCi-2 (fluconazole-resistant clinical isolate) + fluconazole, Alamar Blue growth, 48 h | growth inhibition, % (concentration not given with the values) | hit rate 0.57% among 300,000;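 active means growth inhibition above about 58% in most replicates, limit read from the data, passing the limit was not always enough; inconclusive means exactly half the replicates above a set limit; inactive means most replicates below a set limit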;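 further: all wells also contain fluconazole at 8 µg/ml as a sub-toxic cotreatment; 0% = median of DMSO wells and 100% = median of geldanamycin control wells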
PP1 confirm – confirmation of human PP1 phosphatase inhibitors; shares compounds with PP1 counter; purified PP1alpha, OMFP substrate fluorescence; inhibition, % at 6.7 µM; hit rate 52% among 1,900; AID 2358;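 active means mean PP1 inhibition above a set limit taken from the earlier primary screen, cut at about 15% in these data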
PP5 inh counter – counter-screen for PP1 inhibitors: human PP5 phosphatase inhibition; purified PP5c, OMFP fluorescence; inhibition, % at 6.7 µM; hit rate 4% among 1,900; shares compounds with PP1 counter;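 active means mean PP5 inhibition over triplicate wells above about 9.5% taken from the earlier PP1 screen, limit read from the data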
Active calls of the source: *; ? = inconclusive; . = no result given. This is a sample that favours compounds with a hit; in the whole collection about 4.9% have one here.

SMILES	CSC inhib	PP5 inh	Mdm2-MdmX inh	PP1 counter	Beta cell apopt	Calb FLC	PP1 confirm	PP5 inh counter
Cc1ccc(-c2cc(-c3ccco3)c3c(N)c(C(=O)NN)oc3n2)cc1	13	3	18	18*	.	-3	13	6
CCCCCCC[C@H](N)[C@H](O)C(=O)N(C)[C@@H](CCS(C)=O)C(=O)N[C@@H](Cc1ccc(O)cc1)C(=O)N[C@@H](Cc1ccc(O)cc1)C(=O)O (stereo partly drawn)	-7	88*	16	95*	-6	-22	95*	86*
CC(C)NC(=O)c1ccc(CN2CCC(Cc3ccccc3)CC2)cc1	-15	5	9	-11	6	16	.	.
Cc1ccc(NC(=O)COC(=O)c2ccc3c(c2)NC(=O)C2CCCN32)cc1 (stereo not drawn)	12	0	6	19*	-8	-5	11	5
CCCCN1C(=O)Cc2c1nc(N)c1c(N)nc(N(CCC)CCC)c(C#N)c21	5	15*	.	16*	40	9	8	0
Clc1ccc(C2[C@H]3CN(Cc4cccnc4)[C@H](c4ccccc4)C34CC2(c2ccccc2)C4)cn1 (stereo partly drawn)	16	5	9	21*	7	13	17*	1
NC(=O)c1ccc(NC(=O)COC(=O)/C=C/c2cn(-c3ccccc3)nc2-c2cccnc2)cc1	10	2	25	23*	-5	4	19*	-1
Cn1c2ccccc2c(=O)c2c(=O)n(Cc3ccco3)c(-c3ccc(Cl)cc3Cl)nc21	-10	1	26	23*	1	33	8	-1
O=c1[nH]c(/C=C/c2ccccc2Cl)nc2ccccc12	.	0	-61	18*	.	-11	25*	-6
O=C(c1ccco1)N1CCN(Cc2nc(-c3cccs3)no2)CC1	-6	-2	14	0	5	-2	.	.
COc1cc(C2/C(=C(\O)c3ccc4c(c3)OCCO4)C(=O)C(=O)N2Cc2ccco2)ccc1O (stereo not drawn)	.	-1	-6	2	-5	-3	.	.
O=C(O)c1cc2cc(Oc3ccccc3)ccc2[nH]1	-5	1	30	2	-9	-1	.	.
O=C1/C(=C/C=C/c2ccco2)SC(=S)N1NS(=O)(=O)c1ccccc1	6	-2	25	21*	-6	.	13	-5
Cn1c(=O)c(S(=O)C2CCCCC2)c(O)c2ccccc21 (stereo not drawn)	-16	1	19	0	-5	3	.	.
O=C(CSc1nnc(-c2ccccc2O)o1)Oc1ccc(OCc2ccccc2)cc1	37	2	27	24*	-2	10	30*	-5
O=C(CSc1nnc(COc2ccccc2)n1-c1ccccc1)c1ccccc1	54	1	-6	1	-1	7	.	.
CC(C)CC1NC(=O)N(CC(=O)Nc2ccc(OC(F)F)cc2)C1=O (stereo not drawn)	.	.	7	.	.	.	.	.
CCOC(=O)c1c(C)[nH]c(C(=O)OC/C(O)=C(\C#N)c2nc3ccccc3[nH]2)c1C	61	0	30	20*	7	.	10	1
O=[N+]([O-])c1ccc(O)c(/C=N/n2cnnc2)c1	.	0	-5	1	-3	4	.	.
O=C(Nc1nc(-c2ccccn2)cs1)C1CC(=O)N(c2ccc3c(c2)OCCO3)C1 (stereo not drawn)	-9	5	39	45*	1	-5	55*	-2
COc1cc([N+](=O)[O-])cc(/C=N\NC(=O)C2COc3ccccc3O2)c1O (stereo not drawn)	21	0	38	32*	17	7	26*	-3
O=C(O)C1C2CCC(O2)C1C(=O)NCc1ccc(Cl)cc1 (stereo not drawn)	.	48*	13	32*	.	-2	17*	32*
CC(NS(=O)(=O)OCC(Cl)(Cl)Cl)c1ccc(C(C)(C)C)cc1 (stereo not drawn)	?	8	.	19*	9	-13	2	3
COc1ccccc1/C=C/c1ccc2cccc(O)c2n1	29	2	-53	23*	18	-8	15	-1
O=C(CCNc1ccc(Cc2ccncc2)cc1)c1ccc([N+](=O)[O-])cc1	21	-1	24	18*	-2	-24	5	-1
SMILES	CSC inhib	PP5 inh	Mdm2-MdmX inh	PP1 counter	Beta cell apopt	Calb FLC	PP1 confirm	PP5 inh counter
Cc1cc(-c2nn(-c3ccccc3F)cc2CN2CCN(c3ccncc3)CC2)c(C)s1	-1	3	31	6	14	66	.	.
CC(=O)Oc1cccc(N2C(=O)c3ccc(C(=O)Nc4c[nH]c(=O)[nH]c4=O)cc3C2=O)c1	2	4	0	-8	-9	-1	.	.
O=C1C(=O)N(Cc2ccco2)C(c2cccc(Cl)c2)/C1=C(\O)c1ccc2c(c1)OCCO2 (stereo not drawn)	-6	2	8	19*	-7	8	5	7
Cc1c(C2(O)CCCCC2)[nH]c2cc(C(F)(F)F)ccc12	?	.	-2	.	15	.	.	.
CCOC(=O)C1=C(COC(=O)/C=C/c2ccco2)NC(=O)NC1C (stereo not drawn)	-11	1	-12	-7	-12	-5	.	.
Cc1nnc(NC(=O)CSc2ccc3nnc(-c4cccnc4)n3n2)s1	-15	-1	-9	2	0	9	.	.

Source: PubChem
